Inconclusive results are not listed. A number with no mark means an inactive call. Activity calls are given as the source filed them. The call rests on the fitted dose curve; in most records, active means well fitted curve in the direction sought with a large enough effect in the repeat runs; inconclusive means weak or mixed curves; inactive means no such curve, though single readings can be large; an effect the other way counts as inactive or inconclusive.
Molecular target: Luciferin 4-monooxygenase (Photinus pyralis) (UniProt P08659)
Sequence (P08659 whole entry, looked up): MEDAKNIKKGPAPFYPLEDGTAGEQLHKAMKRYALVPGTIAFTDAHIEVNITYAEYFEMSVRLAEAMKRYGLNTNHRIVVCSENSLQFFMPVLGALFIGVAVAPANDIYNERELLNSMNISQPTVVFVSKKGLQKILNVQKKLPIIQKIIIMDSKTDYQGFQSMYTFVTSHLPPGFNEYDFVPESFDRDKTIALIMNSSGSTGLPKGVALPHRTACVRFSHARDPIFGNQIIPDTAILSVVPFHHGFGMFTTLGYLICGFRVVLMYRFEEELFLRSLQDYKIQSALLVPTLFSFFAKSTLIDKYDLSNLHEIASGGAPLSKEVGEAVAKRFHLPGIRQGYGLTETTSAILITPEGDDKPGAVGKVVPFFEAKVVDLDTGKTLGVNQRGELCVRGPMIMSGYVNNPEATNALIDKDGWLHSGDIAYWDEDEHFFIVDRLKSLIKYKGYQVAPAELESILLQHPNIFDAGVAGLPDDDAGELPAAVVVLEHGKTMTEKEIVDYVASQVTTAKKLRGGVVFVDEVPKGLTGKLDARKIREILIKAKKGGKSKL
Assay: qHTS assay to identify small molecule inhibitors of firefly luciferase (AID 1224835); further: nearly all actives have a fitted effect of over 25% in size
Details: purified P. pyralis luciferase, luminescence inhibition; series mostly up to 115 µM; activity change, negative = inhibition: at the top concentration
Summary of the method: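 Inhibition of purified Photinus luciferase is measured by luminescence. Substrate levels (D-luciferin, ATP) sit at their KM values. Each compound is tested in a concentration series.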
On the % scale 0 is the no-effect control and ±100 the full control effect.

| SMILES | activity change, negative = inhibition |
| --- | --- |
| O=[N+]([O-])c1cc[n+]([O-])cc1 | 3.68% |
| CC(C)(Oc1ccc(Cl)cc1)C(=O)OCCCOC(=O)C(C)(C)Oc1ccc(Cl)cc1 | 1.93% [at 52.9 µM] |
| CCCC(C)C | 6.89% |
| CN(c1nccc(=O)[nH]1)C1CCN(c2nc3ccccc3n2Cc2ccc(F)cc2)CC1 | 1.9% [at 52.9 µM] |
| CCCC(=O)OCC | 4.71% |
| O=C(O)/C=C/c1cnc[nH]1 | -1.15% |

Tested on: not listed separately
Assay: qHTS assay to identify small molecule agonists of the constitutive androstane receptor (CAR) signaling pathway - cell viability counter screen (AID 1224836); further: nearly all actives have a fitted effect of over 45% in size; further: potency means the concentration at half of the fitted maximal effect
Details: HepG2-CYP2B6-hCAR viability, CellTiter-Fluor, 23 h, PK11195 added to every well; series mostly up to 92.4 µM; viability change, negative = cytotoxic: at the top concentration
Summary of the method: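 23 h treatment, 37 C, 5% CO2. Cell line: HepG2 stably expressing hCAR with a CYP2B6-2.2kb construct. Co-treatment: PK11195, 0.75 uM final. Read-out: CellTiter-Fluor fluorescence intensity.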

| SMILES | viability change, negative = cytotoxic | Potency |
| --- | --- | --- |
| Cc1ccc(C)o1 | -2.45% |  |
| CCCCCCCCCC(=O)OCC | -2.64% |  |
| CC[C@H](C)[C@@H](C(=O)O)n1sc2ccccc2c1=O | 2.96% |  |
| O=C(NS(=O)(=O)/C=C/c1cccs1)c1ccc(F)cc1Br | 7.77% |  |
| CC(=O)O[C@H]1C[C@@H]2CC[C@@H]3[C@H](CC[C@@]4(C)[C@H]3C[C@H]([N+]3(C)CCCCC3)[C@@H]4OC(C)=O)[C@@]2(C)C[C@@H]1N1CCCCC1 | 1.73% [at 42.5 µM] |  |
| O=c1[nH]cnc2ccccc12 | 8.19% |  |
| Cc1ccc(C(=O)C(C)CN2CCCCC2)cc1 (configuration not stated) | -0.722% [at 42.5 µM] |  |
| CC(C)c1ccccc1C(C)C | 0.286% |  |
| CC(C)(C)c1ccc(S)cc1 | 2.44% |  |
| CC(=O)[C@@]1(O)CC[C@H]2[C@@H]3C[C@H](C)C4=CC(=O)CC[C@]4(C)[C@H]3CC[C@@]21C | 9.26% [at 42.5 µM] |  |
| C#CCOC(=O)[C@@H](C)Oc1ccc(Oc2ncc(Cl)cc2F)cc1 | 4.4% |  |
| N#CCc1cccc(C(F)(F)F)c1 | 0.0727% |  |
| CN(C)CC[C@@H](c1ccc(Br)cc1)c1ccccn1 | -22.8% [at 42.5 µM] |  |
| CC1=CC(=O)/C(=C(/C)O)C(=O)O1 | 0.215% |  |
| O=C(NN1CCCC1)NS(=O)(=O)c1ccc(Cl)cc1 | 5.59% [at 42.5 µM] |  |
| Nc1nc(N)c(-c2ccccc2)s1 | 7.76% [at 42.5 µM] |  |
| Oc1ccc(C(O)CNCCCCCCNCC(O)c2ccc(O)c(O)c2)cc1O (configuration not stated) | -14.2% [at 42.5 µM] |  |
| O=C(CC(=O)c1ccccc1)c1ccccc1 | 8.82% |  |

| SMILES | viability change, negative = cytotoxic | Potency |
| --- | --- | --- |
| OC(CCN1CCCCC1)(c1ccccc1)C1CCCCC1 (configuration not stated) | -18% [at 42.5 µM] |  |
| O=C1Nc2cc(Cl)ccc2Oc2ccccc21 | -1.15% [at 42.5 µM] |  |
| CC(=O)/C=C/C1C(C)=CCCC1(C)C (configuration not stated) | -11% |  |
| Oc1ccc(O)c2c(O)cccc12 | -21.2% |  |
| CCCCCOC(=O)COc1cc(N2C(=O)C3=C(CCCC3)C2=O)c(F)cc1Cl | -1.9% |  |
| Cn1c(NCCN(CCO)CCCc2ccc([N+](=O)[O-])cc2)cc(=O)n(C)c1=O | 5.58% [at 42.5 µM] |  |
| Cc1ccccn1 | -6% |  |
| C=CC(C)(CCC=C(C)C)OC(=O)c1ccccc1 (configuration not stated) | -3.95% |  |
| O=S1(=O)c2cccc3cccc(c23)N1CCCN1CCN(c2ccc(F)cc2)CC1 | 1.12% [at 42.5 µM] |  |
| Cc1cc(C)c(S(=O)(=O)O)cc1N=Nc1cc(S(=O)(=O)O)c2ccccc2c1O |  | 61.1 µM (active) |
| CCCCCOC(=O)c1ccc(O)cc1 | -10% |  |
| O=[N+]([O-])c1cc[n+]([O-])cc1 |  | 30.6 µM (active) |
| CC(C)(Oc1ccc(Cl)cc1)C(=O)OCCCOC(=O)C(C)(C)Oc1ccc(Cl)cc1 | 3.1% [at 42.5 µM] |  |
| CCCC(C)C | -1.84% |  |
| CN(c1nccc(=O)[nH]1)C1CCN(c2nc3ccccc3n2Cc2ccc(F)cc2)CC1 | 15.1% [at 42.5 µM] |  |
| CCCC(=O)OCC | 0.467% |  |
| O=S1(=O)N=C(O)c2ccccc21 | 0.0598% [at 42.5 µM] |  |
| O=C(O)/C=C/c1cnc[nH]1 | 2.49% |  |

Reference: PubChem BioAssay (Tox21)
